# Bioassay records: PubChem, National Center for Advancing Translational Sciences (NCATS)
# TDP1 cell noCPT = qHTS for Inhibitors of human tyrosyl-DNA phosphodiesterase 1 (TDP1): qHTS in cells in absence of CPT | DT40 Tdp1-/- hTDP1 cells, no CPT, ATP luminescence, 48 h | Potency, µM (highest dose often 46.2 µM), usual class: inhibitors | 420,000 compounds, 15% hits; note: nearly all actives have a fitted effect of over 55% in size
#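 A cellular qHTS used chicken DT40 cells lacking endogenous Tdp1 but carrying stably transfected human TDP1. Compounds were applied without camptothecin, and cell growth kinetics were judged by ATP-dependent luminescence after ≥48 hr.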
# DT40 TDP1 CPT = growth inhibition of DT40 Tdp1-/-;hTDP1 cells with camptothecin (screen for TDP1 inhibitors); Potency, µM (series often up to 46.2 µM), actives largely listed as inhibitors; chicken DT40 Tdp1-/-;hTDP1 cells + 20 nM CPT, ATP luminescence, 48 h; AID 686979; 420,000 compounds, 12% hits; note: nearly all actives have a fitted effect of over 55% in size
#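 Cell growth measured by CellTiter-Glo luminescence after a minimum 48 h, 37 C compound exposure with 20 nM CPT in Tdp1-knockout DT40 cells stably expressing hTDP1, seeded 400/well; qHTS titration format.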
# HT1080 IDH1KD tx = HT-1080 IDH1 knockdown cell toxicity (counter line). HT-1080 IDH1 knockdown viability, ATP luminescence, 48 h. Potency, µM (titrated, usually from 46.1 µM), most hits filed as cytotoxic. 360,000 compounds, 2% hits. AID 686971
#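 CellTiter-Glo luminescence after 48 h compound exposure at 37 degrees C of IDH1-knockdown HT-1080 cells in 5% FBS RPMI. %Activity scaled between DMSO wells and cell-free media wells, with curves fitted and assigned curve classes.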
# HT1080-NT tox = kills 2HG-producing HT-1080-NT fibrosarcoma cells. Potency, µM (top dose mostly 46.1 µM), most hits filed as cytotoxic. 360,000 compounds, 1.6% hits. AID 686970. HT-1080-NT fibrosarcoma viability, CellTiter-Glo ATP luminescence, 48 h;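 note: NT is the 2HG producing partner of a matched IDH1 knockdown line; nearly all actives have a fitted effect of over 55% in size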
#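 Fibrosarcoma NT cells, 750 per well in 5% FBS RPMI, were exposed to compound for 48 hours. Viability: CellTiter-Glo luminescence.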
# IL-1B inflam inh = inflammasome signaling inhibition, IL-1 beta readout; THP-1 LPS/ATP IL-1B secretion, AlphaLISA, 16 h; hits give low values; activity change, % at 57.5 µM; 360,000 compounds, 4.7% hits; in the data active = activity change below about -50%; inconclusive = mostly about -30% to -49%
#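 THP-1 cells pretreated 1 hr with compounds (up to 57.5 uM final), then stimulated with LPS (250 ng/mL final) plus ATP (1.25 mM final); secreted IL-1B measured by AlphaLISA after 16 hr, decreased signal indicating inhibition.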
# ELG1 repair inh = blocks ELG1-dependent DNA repair in HEK293T cells; HEK293T ELG1-luciferase reporter, luminescence, 16 h; DNA damage induced by 5-fluorouridine; Potency, µM (titrated, usually from 46.1 µM), usual class: inhibitors; 330,000 compounds, 2.3% hits; note: nearly all actives have a fitted effect of over 55% in size
#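 Cells (2,000 per well) received 5-fluorouridine plus test compound or DMSO and were incubated 16 hr at 37 °C, 5% CO2. Luciferase activity was read by luminescence 30 min after ONE-Glo addition; signal suppression marked inhibition of damage-induced ELG1 function.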
# Numbers stand for hits; . = inactive; ? = inconclusive; / = not tested or not shown; ! = repeats disagree; [ ] = dose if it differs, or a comment. Compounds with a hit are over-represented: about 19% of the library has one in this group of screens. Unless noted, calls come from the whole dose curve; as a rule, active = well fitted curve in the direction sought with a large enough effect; inconclusive = small, poorly fitted or top-dose-only effect, or another doubt; inactive = no such curve, though single readings can be large; an effect the other way counts as inactive or inconclusive.
SMILES,TDP1 cell noCPT,DT40 TDP1 CPT,HT1080 IDH1KD tx,HT1080-NT tox,IL-1B inflam inh,ELG1 repair inh
Cn1c(SCc2cccc3ccccc23)nnc1-c1ccco1,?,13µM,?,.,.,.
COc1cnc(-c2ccccc2)nc1OC,.,.,.,.,.,?
O=C(c1ccco1)N(Cc1cccs1)c1ccc(F)cc1,.,.,/,/,/,/
Cn1c(=O)c2cc(C(=O)NCCCN3CCN(c4ccccc4F)CC3)sc2c2ccccc21,3.7µM,3.7µM,/,/,/,/
CCc1ccccc1NNC(=O)c1cc(C)on1,?,.,.,.,.,.
CC(C)N(C(=O)[C@H]1C[C@H](CC(=O)NCCC2=CCCCC2)C(=O)N2CCc3c([nH]c4ccc(Cl)cc34)[C@]12C)C(C)C,26µM,29µM,.,.,.,?
CCOc1ccccc1Nc1nc(-c2sc(NC(=O)c3ccco3)nc2C)cs1,14.6µM,14.6µM,.,.,.,?
O=C(COCc1cc(-c2ccc3c(c2)OCO3)on1)NCc1ccccc1Cl,?,.,/,/,/,/
O=[N+]([O-])c1ccc2[nH]cc(S(=O)(=O)N3CCN(c4cccc(Cl)c4)CC3)c2c1,.,?,23µM,21µM,-96,.
COCCN(C(=O)COC(=O)c1c(NC(C)=O)sc(C)c1C)c1c(N)n(Cc2ccccc2)c(=O)[nH]c1=O,?,?,.,.,.,?
Cc1ccc2c(=O)cc(C(=O)Nc3ccc(S(=O)(=O)N(C)c4ccccc4)cc3)oc2c1C,.,.,/,/,/,/
Cc1cc(-c2csc(NC(=O)c3cc4ccccc4o3)n2)c(C)n1C,?,?,.,.,.,?
NS(=O)(=O)c1ccc(CCNC(c2ccccc2)c2ccccc2)cc1,23µM,?,.,.,.,.
CCc1ccc(CNC(=O)c2cnc3sc(N(CC)CC)nn3c2=O)cc1,?,13µM,/,/,/,/
COc1ccc(CC(=O)Nc2cc(F)ccc2F)cc1S(=O)(=O)N1CCOCC1,?,.,.,.,.,/
COCCC1CCCCN1Cc1nc(N2CCCCC2)c2cc(OC)c(OC)cc2n1 (stereo unspecified),.,.[9.04 µM],/,/,/,/
Cn1c(=O)c2[nH]c(CCCCc3nc4ccccc4[nH]3)nc2n(C)c1=O,.,.,.,.,.,/
COC(=O)c1ccc(COc2ccccc2/C=C(\C#N)C(=O)Nc2ccccc2C)cc1,.,.,.,.,.,?
COc1cc(C(=O)Nc2ccc3nc(SCc4ccccc4)sc3c2)cc(OC)c1OC,15µM,13µM,/,/,/,/
Cc1ccc(NC(=O)Cn2c(=O)c3cccn3c3ccccc32)c(Cl)c1,.,?,.,.,?,.
CCn1c(=O)cc(OCC(=O)N2CCN(C(=O)c3ccco3)CC2)c2ccccc21,.,?,.,.,.,?
CNC(=O)c1c(NC(=O)c2ccc(S(=O)(=O)N3CCCCC3C)cc2)sc2c1CCC2 (stereo unspecified),15µM,13µM,/,/,/,/
C[C@@H]1CN([C@H](C)CO)S(=O)(=O)c2ccc(C#Cc3ccccc3F)cc2O[C@@H]1CN(C)C(=O)Cc1ccccc1,13µM,15µM,?,?,?,/
Nc1ccccc1OCCOc1ccccc1N,.,.,.,.,.,?
O=C(OCC(=O)N(CCc1ccccc1)Cc1ccccc1)c1ccc(F)c(S(=O)(=O)N2CCOCC2)c1,2.91µM,?,.,.,.,/
SMILES,TDP1 cell noCPT,DT40 TDP1 CPT,HT1080 IDH1KD tx,HT1080-NT tox,IL-1B inflam inh,ELG1 repair inh
O=C(O)CCCC(=O)N1CCN(C(c2ccccc2)c2ccccc2)CC1,.,.,.,.,.,.
COc1cc(NC(=O)CC2C(=O)N(c3cccc(C)c3)C(=O)N2Cc2ccco2)cc(OC)c1 (stereo unspecified),23µM,?,/,/,/,/
Cc1noc(C)c1-c1ccc(C(=O)Nc2cccc(C(F)(F)F)c2)c2occc12,21µM,16µM,?,?,.,/
CC1CCN(C(=O)c2ncn3c2c(=O)[nH]c2ccc(Br)cc23)CC1,.,.,.,.,.,/
CCC(C)NC(=O)CSc1nc2cc3c(cc2c(=O)n1CCCCCC(=O)NCc1ccc2c(c1)OCO2)OCO3 (stereo unspecified),.,.,/,/,/,/
C=C(NC(=O)C(=C)NC(=O)c1csc(C2=N[C@@H]3c4csc(n4)[C@H]4NC(=O)c5csc(n5)[C@H]([C@](C)(O)[C@@H](C)O)NC(=O)[C@H]5CSC(=N5)C(=CC)NC(=O)C([C@@H](C)O)NC(=O)c5csc(n5)[C@]3(CC2)NC(=O)[C@H](C)NC(=O)C(=C)NC(=O)[C@H](C)NC(=O)C([C@@H](C)CC)NC2C=Cc3c([C@H](C)O)cc(nc3C2O)C(=O)O[C@@H]4C)n1)C(N)=O (stereo partly specified),5.1µM,7.2µM,/,/,/,/
N/C(=N\N=Cc1ccc2c(c1)OCO2)NN=Cc1ccc2c(c1)OCO2,2.31µM,3.26µM,?,.,-98.5,/
Cc1cc(C)nc(N2CCC(C(=O)NCCc3ccccc3)CC2)n1,9.2µM,8.2µM,.,.,.,.
COc1ccc(C(=O)Nc2ccc(CN3CCOCC3)cc2)cc1Br,.,.,.,.,?,.
O=C(CCl)NCc1cc(-c2ccc(Cl)cc2)no1,18µM,10µM,9.2µM,12µM,-75,?
COc1ccc(C2C3=C(CC(C)(C)CC3=O)Oc3ncn(Cc4ccccc4)c(=N)c32)cc1 (stereo unspecified),.,?,?,?,-54.8,?
CCOc1ccccc1N(CC(=O)N1CCC(C)CC1)S(=O)(=O)c1ccc(C)cc1,15µM,9.2µM,.,.,.,.
COCCN1Cc2cc3cc(C)ccc3nc2SC1=Nc1cccc(OC)c1,.,?,.,.,.,?
Cc1ccc2oc(-c3ccc(Cl)c(NC(=O)c4ccc(-c5ccccc5[N+](=O)[O-])o4)c3)nc2c1,.,.,/,/,/,/
COc1ccc(N2CCN(S(=O)(=O)c3csc(C(N)=O)c3)CC2)cc1,.,.,/,/,/,/
CCn1c(SCC(=O)Nc2nc3ccc(OC)cc3s2)nc2c1c(=O)n(C)c(=O)n2C,?,18.4µM,?,.,?,13µM
O=C(c1ccco1)N(Cc1cc2ccccc2[nH]c1=O)CC1CCCO1 (stereo unspecified),.,.,.,.,.,?
C=CC[C@@H](CC(=O)OC(C)(C)C)C(=O)OC[C@@H]1CCCN1C(=O)[C@@H](CC=C)CC(=O)N[C@@H](CO)Cc1ccccc1,?,?,.,.,.,.
CCc1ccc(C)[n+](CC(=O)c2cccs2)c1,?,?,.,.,-58,.
Cc1ncc([N+](=O)[O-])n1S(=O)(=O)c1cc(Br)ccc1Br,.,.,.,.,.,.
COc1ccc(S(=O)(=O)Nc2ccc3oc4c(c3c2)CCCC4)cc1,21µM,?,/,/,/,/
COc1ccc(Cl)cc1NC(=O)Nc1ccc(C(=O)N2CCOCC2)cc1,.,.,.,.,-63,.
CC1(C)CC2(CC(c3ccccc3)Oc3cc(O)ccc32)NC(=S)N1 (stereo unspecified),21µM,21µM,.,.,.,?
